# Results reported in paper PMC7862700, “An all-to-all approach to the identification of sequence-specific readers for epigenetic DNA modifications on cytosine”.
# Legend:
# Test in all cases: DAPPL (digital affinity profiling via proximity ligation, sequencing); 10 mM Tris-HCl pH 7.5, 50 mM NaCl, 1 mM DTT, 4% glycerol, room temperature, 30 min; GST-TFs on glutathione beads, 16-mer random dsDNA library, 0.1% formaldehyde crosslink after washing; high values mean tight binding
# FLI1 = molecular target: T1, FLI1 (Homo sapiens, UniProt Q01543 1-452); conditions: protein: recombinant; tags: N-terminal GST; dsDNA, one strand shown
# T1 sequence: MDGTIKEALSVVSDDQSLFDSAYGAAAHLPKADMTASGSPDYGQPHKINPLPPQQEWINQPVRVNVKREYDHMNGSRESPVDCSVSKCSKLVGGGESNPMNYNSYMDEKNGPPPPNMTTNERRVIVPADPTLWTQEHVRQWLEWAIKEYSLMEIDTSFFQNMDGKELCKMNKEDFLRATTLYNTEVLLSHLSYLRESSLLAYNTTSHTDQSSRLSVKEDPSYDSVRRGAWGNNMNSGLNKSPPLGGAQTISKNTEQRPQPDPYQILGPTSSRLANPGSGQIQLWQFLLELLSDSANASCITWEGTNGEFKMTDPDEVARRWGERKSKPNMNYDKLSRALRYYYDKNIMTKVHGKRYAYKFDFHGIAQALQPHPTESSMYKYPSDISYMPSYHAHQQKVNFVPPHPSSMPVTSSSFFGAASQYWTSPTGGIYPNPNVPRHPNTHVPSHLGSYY
# In short: (§1)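 In yeast, human transcription factors were expressed with a GST fusion, then pulled down on glutathione beads and given DNA barcodes. Pooled with a tag-only sample, they were exposed to 200 nmole of a 16-mer random double-stranded DNA library (Tris/NaCl/DTT/glycerol buffer, room temperature, 30 min), washed, crosslinked with 0.1% formaldehyde, proximity-ligated using BsaI/T4 ligase for 1 h at 37 °C, PCR-amplified and read on an Illumina NextSeq500. Each hexamer's frequency of reads for a factor, divided by the matching frequency for the tag-only sample, gives the binding signal.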
# ELK1 = molecular target: T2, ELK1 (Homo sapiens, UniProt P19419 1-428); conditions: protein: recombinant; tags: N-terminal GST; dsDNA, one strand shown
# T2 sequence: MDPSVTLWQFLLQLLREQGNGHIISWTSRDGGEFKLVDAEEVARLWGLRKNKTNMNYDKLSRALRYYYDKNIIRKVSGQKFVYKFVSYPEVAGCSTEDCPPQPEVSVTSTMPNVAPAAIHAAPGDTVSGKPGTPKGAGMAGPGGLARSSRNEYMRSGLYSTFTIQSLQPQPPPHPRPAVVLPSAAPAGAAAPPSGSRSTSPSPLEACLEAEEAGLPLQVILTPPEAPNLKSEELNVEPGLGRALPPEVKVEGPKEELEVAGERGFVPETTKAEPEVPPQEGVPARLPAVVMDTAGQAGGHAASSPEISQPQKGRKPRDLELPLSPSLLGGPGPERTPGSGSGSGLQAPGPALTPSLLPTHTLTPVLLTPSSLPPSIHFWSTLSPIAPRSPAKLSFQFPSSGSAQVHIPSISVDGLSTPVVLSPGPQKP
# In short: as §1
# GABPA = molecular target: T3, GABPA (Homo sapiens, UniProt Q06546 1-454); conditions: protein: recombinant; tags: N-terminal GST; dsDNA, one strand shown
# T3 sequence: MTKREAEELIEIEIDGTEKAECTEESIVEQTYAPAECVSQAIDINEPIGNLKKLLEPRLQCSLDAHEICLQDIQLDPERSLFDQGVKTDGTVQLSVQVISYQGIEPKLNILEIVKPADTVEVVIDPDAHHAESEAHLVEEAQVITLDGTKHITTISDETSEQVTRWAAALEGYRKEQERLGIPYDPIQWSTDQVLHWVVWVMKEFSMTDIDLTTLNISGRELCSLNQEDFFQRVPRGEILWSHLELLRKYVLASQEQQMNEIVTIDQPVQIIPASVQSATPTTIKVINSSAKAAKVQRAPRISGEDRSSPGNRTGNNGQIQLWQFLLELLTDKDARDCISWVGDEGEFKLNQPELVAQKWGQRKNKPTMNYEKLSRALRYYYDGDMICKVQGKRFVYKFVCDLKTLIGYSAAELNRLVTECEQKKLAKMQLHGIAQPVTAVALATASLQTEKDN
# In short: as §1
# ERG = molecular target: T4, ERG (Homo sapiens, UniProt P11308 1-479); conditions: protein: recombinant; tags: N-terminal GST; dsDNA, one strand shown
# T4 sequence: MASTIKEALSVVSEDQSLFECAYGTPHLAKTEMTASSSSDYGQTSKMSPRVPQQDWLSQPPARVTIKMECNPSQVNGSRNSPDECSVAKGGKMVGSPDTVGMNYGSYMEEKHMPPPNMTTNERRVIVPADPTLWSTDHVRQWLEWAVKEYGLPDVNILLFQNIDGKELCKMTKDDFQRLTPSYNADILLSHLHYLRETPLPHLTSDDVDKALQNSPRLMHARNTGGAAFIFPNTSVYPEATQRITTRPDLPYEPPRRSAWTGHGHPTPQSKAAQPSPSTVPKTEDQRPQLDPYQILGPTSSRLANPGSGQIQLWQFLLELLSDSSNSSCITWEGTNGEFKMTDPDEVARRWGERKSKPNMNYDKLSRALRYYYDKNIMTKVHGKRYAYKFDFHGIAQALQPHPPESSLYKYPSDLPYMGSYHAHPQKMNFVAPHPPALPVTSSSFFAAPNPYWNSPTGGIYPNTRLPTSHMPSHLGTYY
# In short: as §1
# ELF1 = ELF1 (Homo sapiens, UniProt P32519 1-619); conditions: protein: recombinant; tags: N-terminal GST; dsDNA, one strand shown
# In short: as §1
# EHF = molecular target: T5, EHF (Homo sapiens, UniProt Q9NZC4 1-300); conditions: protein: recombinant; tags: N-terminal GST; dsDNA, one strand shown
# T5 sequence: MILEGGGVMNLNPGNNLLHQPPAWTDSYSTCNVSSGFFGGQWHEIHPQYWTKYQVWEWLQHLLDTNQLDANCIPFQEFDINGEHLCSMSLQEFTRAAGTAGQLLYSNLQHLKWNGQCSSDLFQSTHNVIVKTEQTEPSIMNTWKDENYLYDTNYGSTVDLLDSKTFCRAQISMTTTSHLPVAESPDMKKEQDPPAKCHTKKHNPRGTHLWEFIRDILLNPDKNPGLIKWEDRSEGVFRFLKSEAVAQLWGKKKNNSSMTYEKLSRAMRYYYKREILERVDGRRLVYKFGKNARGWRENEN
# In short: as §1
# SPI1 = SPI1 (Homo sapiens, UniProt P17947 1-270); conditions: protein: recombinant; tags: N-terminal GST; dsDNA, one strand shown
# In short: as §1
# SPIB = SPIB (Homo sapiens, UniProt Q01892 1-262); conditions: protein: recombinant; tags: N-terminal GST; dsDNA, one strand shown
# In short: as §1
# ELK3 = molecular target: T6, ELK3 (Homo sapiens, UniProt P41970 1-407); conditions: protein: recombinant; tags: N-terminal GST; dsDNA, one strand shown
# T6 sequence: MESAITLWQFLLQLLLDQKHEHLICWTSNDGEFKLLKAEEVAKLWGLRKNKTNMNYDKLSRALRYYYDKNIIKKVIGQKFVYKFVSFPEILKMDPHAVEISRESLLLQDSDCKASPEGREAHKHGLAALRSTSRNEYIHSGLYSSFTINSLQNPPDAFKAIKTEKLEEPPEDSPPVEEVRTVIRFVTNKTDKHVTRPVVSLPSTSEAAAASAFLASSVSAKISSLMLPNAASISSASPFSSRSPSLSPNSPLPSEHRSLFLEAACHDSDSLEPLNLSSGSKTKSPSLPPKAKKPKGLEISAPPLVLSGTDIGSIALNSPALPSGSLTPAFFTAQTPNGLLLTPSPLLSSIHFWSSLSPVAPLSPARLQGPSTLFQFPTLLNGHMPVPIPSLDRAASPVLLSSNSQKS
# In short: as §1
# FEV = molecular target: T7, FEV (Homo sapiens, UniProt Q99581 1-238); conditions: protein: recombinant; tags: N-terminal GST; dsDNA, one strand shown
# T7 sequence: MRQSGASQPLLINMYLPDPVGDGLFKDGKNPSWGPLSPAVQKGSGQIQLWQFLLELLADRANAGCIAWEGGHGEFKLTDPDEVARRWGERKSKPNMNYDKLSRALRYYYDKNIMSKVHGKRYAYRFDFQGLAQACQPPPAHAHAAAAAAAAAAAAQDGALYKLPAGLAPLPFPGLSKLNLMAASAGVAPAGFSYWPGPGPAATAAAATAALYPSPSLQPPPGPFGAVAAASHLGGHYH
# In short: as §1
# ETV5 = ETV5 (Homo sapiens, UniProt P41161 1-510); conditions: protein: recombinant; tags: N-terminal GST; dsDNA, one strand shown
# In short: as §1
# HSF1 = HSF1 (Homo sapiens, UniProt Q00613 1-529); conditions: protein: recombinant; tags: N-terminal GST; chain copies: 3; dsDNA, one strand shown
# In short: as §1
# SPIC = molecular target: T8, SPIC (Homo sapiens, UniProt Q8N5J4 1-248); conditions: protein: recombinant; tags: N-terminal GST; dsDNA, one strand shown
# T8 sequence: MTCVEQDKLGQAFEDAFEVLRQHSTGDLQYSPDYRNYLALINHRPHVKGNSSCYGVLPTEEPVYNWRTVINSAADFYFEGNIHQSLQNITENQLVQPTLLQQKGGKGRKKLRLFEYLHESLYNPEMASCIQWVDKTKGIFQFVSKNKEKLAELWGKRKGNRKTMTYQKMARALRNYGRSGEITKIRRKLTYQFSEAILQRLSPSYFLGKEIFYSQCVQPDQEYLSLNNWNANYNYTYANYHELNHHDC
# In short: as §1
# ELF4 = ELF4 (Homo sapiens, UniProt Q99607 1-663); conditions: protein: recombinant; tags: N-terminal GST; dsDNA, one strand shown
# In short: as §1
# ELK4 = molecular target: T9, ELK4 (Homo sapiens, UniProt P28324-2 1-405); conditions: protein: recombinant; tags: N-terminal GST; dsDNA, one strand shown
# T9 sequence: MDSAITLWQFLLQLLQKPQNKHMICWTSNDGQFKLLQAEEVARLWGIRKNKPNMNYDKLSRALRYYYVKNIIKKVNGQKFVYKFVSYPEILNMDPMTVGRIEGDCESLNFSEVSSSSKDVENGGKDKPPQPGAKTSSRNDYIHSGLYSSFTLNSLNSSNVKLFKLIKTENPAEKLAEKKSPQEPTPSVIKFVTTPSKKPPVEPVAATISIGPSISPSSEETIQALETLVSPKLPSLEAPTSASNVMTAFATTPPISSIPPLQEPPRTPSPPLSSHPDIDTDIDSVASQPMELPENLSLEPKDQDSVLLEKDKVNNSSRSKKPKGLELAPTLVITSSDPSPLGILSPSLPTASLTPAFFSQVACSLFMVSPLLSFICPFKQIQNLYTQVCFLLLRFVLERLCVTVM
# In short: as §1
# ETV2 = molecular target: T10, ETV2 (Homo sapiens, UniProt O00321 1-342); conditions: protein: recombinant; tags: N-terminal GST; dsDNA, one strand shown
# T10 sequence: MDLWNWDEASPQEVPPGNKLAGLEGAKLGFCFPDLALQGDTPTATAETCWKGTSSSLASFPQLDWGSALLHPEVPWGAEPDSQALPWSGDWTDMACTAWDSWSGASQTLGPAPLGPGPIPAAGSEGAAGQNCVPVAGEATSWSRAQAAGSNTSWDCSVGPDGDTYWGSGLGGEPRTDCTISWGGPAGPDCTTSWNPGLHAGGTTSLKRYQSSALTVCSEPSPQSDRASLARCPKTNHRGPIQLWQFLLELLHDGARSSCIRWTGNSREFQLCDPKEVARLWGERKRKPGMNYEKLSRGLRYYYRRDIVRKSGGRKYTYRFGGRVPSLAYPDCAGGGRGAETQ
# In short: as §1
# ELF3 = molecular target: T11, ELF3 (Homo sapiens, UniProt P78545 1-371); conditions: protein: recombinant; tags: N-terminal GST; dsDNA, one strand shown
# T11 sequence: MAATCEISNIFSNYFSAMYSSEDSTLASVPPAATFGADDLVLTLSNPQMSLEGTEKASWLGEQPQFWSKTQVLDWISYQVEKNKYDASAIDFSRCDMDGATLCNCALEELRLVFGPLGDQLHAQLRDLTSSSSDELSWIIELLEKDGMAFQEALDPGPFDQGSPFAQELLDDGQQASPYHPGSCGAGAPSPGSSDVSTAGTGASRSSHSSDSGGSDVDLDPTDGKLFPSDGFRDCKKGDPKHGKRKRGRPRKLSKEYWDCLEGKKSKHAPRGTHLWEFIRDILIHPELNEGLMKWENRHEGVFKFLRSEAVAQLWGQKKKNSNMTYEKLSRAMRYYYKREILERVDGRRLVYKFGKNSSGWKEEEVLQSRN
# In short: as §1
# ETV1 = ETV1 (Homo sapiens, UniProt P50549 1-477); conditions: protein: recombinant; tags: N-terminal GST; dsDNA, one strand shown
# In short: as §1
# Sequence of ETV1 (P50549 whole entry): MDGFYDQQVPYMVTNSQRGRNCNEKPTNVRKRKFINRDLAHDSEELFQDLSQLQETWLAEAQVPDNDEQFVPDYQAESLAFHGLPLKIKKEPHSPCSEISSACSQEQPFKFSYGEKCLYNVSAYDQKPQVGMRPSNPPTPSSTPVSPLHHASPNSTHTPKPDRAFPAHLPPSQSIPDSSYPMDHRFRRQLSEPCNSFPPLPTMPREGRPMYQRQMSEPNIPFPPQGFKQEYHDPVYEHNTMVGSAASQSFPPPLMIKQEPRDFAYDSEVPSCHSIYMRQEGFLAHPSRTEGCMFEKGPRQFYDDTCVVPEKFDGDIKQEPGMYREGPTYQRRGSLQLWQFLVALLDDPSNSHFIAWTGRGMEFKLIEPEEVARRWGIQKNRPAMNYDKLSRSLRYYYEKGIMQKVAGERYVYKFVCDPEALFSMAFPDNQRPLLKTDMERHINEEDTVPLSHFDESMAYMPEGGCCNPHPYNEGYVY
# Sequence of SPIB (Q01892 whole entry): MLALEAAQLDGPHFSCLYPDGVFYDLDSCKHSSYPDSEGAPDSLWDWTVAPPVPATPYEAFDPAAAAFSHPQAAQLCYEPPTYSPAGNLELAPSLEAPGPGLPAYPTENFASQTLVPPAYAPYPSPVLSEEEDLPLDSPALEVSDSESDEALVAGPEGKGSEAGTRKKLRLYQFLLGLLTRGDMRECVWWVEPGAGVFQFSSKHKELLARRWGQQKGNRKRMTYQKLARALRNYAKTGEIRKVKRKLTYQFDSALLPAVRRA
# Sequence of HSF1 (Q00613 whole entry): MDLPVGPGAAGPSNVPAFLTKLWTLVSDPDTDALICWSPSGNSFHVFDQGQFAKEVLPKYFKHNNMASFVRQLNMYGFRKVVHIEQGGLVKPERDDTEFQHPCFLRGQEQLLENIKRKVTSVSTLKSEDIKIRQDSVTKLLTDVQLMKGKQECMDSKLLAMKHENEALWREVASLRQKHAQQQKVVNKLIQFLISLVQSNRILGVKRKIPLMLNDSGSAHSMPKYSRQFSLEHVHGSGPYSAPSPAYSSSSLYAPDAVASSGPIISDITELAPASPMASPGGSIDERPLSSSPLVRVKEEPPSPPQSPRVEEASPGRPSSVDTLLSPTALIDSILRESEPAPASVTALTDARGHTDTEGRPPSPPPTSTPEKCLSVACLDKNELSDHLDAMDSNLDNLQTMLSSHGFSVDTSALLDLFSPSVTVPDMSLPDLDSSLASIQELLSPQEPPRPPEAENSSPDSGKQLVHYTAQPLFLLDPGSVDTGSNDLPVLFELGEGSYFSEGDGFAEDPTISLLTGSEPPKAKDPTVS
# Sequence of ELF4 (Q99607 whole entry): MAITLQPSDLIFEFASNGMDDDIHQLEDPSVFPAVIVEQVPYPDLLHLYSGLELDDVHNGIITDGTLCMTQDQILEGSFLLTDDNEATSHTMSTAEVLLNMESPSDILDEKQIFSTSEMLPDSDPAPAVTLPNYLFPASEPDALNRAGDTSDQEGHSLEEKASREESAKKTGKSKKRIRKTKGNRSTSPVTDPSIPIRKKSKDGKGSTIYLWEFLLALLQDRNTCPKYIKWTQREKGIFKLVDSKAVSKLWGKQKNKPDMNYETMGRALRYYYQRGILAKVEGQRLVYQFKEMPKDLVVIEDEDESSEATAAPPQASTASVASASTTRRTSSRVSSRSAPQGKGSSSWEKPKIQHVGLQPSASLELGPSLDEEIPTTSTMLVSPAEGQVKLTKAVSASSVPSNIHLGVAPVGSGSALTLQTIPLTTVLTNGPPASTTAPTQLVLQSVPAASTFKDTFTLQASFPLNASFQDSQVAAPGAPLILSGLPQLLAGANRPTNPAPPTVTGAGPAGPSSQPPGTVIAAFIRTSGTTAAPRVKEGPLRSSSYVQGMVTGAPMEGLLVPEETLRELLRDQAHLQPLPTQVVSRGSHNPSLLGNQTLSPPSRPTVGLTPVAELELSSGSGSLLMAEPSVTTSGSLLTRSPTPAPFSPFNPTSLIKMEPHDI
# Sequence of ELF1 (P32519 whole entry): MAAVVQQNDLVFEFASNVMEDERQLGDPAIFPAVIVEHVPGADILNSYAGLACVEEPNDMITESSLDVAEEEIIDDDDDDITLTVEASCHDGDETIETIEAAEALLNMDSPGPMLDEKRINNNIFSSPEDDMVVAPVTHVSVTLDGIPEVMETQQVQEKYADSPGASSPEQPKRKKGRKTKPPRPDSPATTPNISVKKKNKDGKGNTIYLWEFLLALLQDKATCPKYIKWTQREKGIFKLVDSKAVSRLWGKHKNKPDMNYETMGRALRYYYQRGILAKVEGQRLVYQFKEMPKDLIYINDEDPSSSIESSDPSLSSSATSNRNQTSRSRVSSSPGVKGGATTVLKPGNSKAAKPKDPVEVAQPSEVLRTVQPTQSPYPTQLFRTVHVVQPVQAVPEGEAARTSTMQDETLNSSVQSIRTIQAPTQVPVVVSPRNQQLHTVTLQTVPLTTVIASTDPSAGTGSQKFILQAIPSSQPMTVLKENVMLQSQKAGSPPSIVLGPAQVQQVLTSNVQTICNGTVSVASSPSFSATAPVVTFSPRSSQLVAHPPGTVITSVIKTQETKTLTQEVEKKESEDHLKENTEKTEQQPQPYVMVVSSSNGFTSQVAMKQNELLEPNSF
# Sequence of ETV5 (P41161 whole entry): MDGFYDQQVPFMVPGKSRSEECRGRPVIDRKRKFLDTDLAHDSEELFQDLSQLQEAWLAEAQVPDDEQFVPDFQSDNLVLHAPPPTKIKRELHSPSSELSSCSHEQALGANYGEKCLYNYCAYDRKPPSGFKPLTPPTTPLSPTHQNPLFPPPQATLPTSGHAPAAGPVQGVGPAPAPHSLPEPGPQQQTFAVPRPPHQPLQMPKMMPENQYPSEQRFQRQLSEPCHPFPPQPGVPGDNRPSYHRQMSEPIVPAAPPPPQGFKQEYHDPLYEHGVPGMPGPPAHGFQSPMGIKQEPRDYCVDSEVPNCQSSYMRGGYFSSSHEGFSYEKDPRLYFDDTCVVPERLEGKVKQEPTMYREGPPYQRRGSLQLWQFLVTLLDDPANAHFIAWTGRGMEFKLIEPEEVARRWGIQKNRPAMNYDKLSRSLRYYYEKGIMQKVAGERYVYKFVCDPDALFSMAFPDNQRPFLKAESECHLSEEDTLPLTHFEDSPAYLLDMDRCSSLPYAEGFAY
sequence,measurement,setting,value
AACTTG,binding signal,FLI1,"1.26 fold enrichment (6-mer frequency, TF over GST control)"
same,binding signal,ELK1,"1.2 fold enrichment (6-mer frequency, TF over GST control)"
same,binding signal,GABPA,"1.18 fold enrichment (6-mer frequency, TF over GST control)"
same,binding signal,ERG,"1.11 fold enrichment (6-mer frequency, TF over GST control)"
same,binding signal,ELF1,"1.21 fold enrichment (6-mer frequency, TF over GST control)"
same,binding signal,EHF,"1.14 fold enrichment (6-mer frequency, TF over GST control)"
same,binding signal,SPI1,"1.15 fold enrichment (6-mer frequency, TF over GST control)"
same,binding signal,SPIB,"1.19 fold enrichment (6-mer frequency, TF over GST control)"
same,binding signal,ELK3,"1.08 fold enrichment (6-mer frequency, TF over GST control)"
same,binding signal,FEV,"1.17 fold enrichment (6-mer frequency, TF over GST control)"
same,binding signal,ETV5,"1.14 fold enrichment (6-mer frequency, TF over GST control)"
same,binding signal,HSF1,"1.09 fold enrichment (6-mer frequency, TF over GST control)"
same,binding signal,SPIC,"1.27 fold enrichment (6-mer frequency, TF over GST control)"
same,binding signal,ELF4,"1.28 fold enrichment (6-mer frequency, TF over GST control)"
same,binding signal,ELK4,"1.11 fold enrichment (6-mer frequency, TF over GST control)"
same,binding signal,ETV2,"1.12 fold enrichment (6-mer frequency, TF over GST control)"
same,binding signal,ELF3,"1.19 fold enrichment (6-mer frequency, TF over GST control)"
same,binding signal,ETV1,"1.05 fold enrichment (6-mer frequency, TF over GST control)"
